Compounds without any hit were thinned out: in the full panel of roughly 83,000, 20% have a hit.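 Negative percent growth values reflect cell death: -40 means 40% of the cells present at the start died, and -100 means all died.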 A number with no mark means an inactive call. The source made the active and inactive calls. Rule for the calls: active = growth percent below 10; inactive = the rest.
Legend:
Assay in all cases: NCI-60 one-dose screen, 48 h (100 = growth as untreated, 0 = no growth, -100 = all killed)
Settings in all cases: 10 µM unless noted
[1] = system: NCI-H23 lung
[2] = system: NCI-H226 lung
[3] = system: NCI-H322M lung
[4] = system: HOP-62 NSCLC
[5] = system: NCI-H460 lung
[6] = system: HOP-92 NSCLC
[7] = system: NCI-H522 lung
[8] = system: A549/ATCC NSCLC
[9] = system: 786-0 renal
[10] = system: COLO 205 colon
[11] = system: DU-145 prostate
[12] = system: K-562 leukemia
[13] = system: MALME-3M melanoma
[14] = system: MDA-MB-231 breast
[15] = system: RXF 393 renal
[16] = system: SF-268 CNS
[17] = system: SF-295 CNS
[18] = system: SF-539 CNS
[19] = system: UACC-257 melanoma
[20] = system: M14 melanoma

Compound | growth [1] | growth [2] | growth [3] | growth [4] | growth [5] | growth [6] | growth [7] | growth [8] | growth [9] | growth [10] | growth [11] | growth [12] | growth [13] | growth [14] | growth [15] | growth [16] | growth [17] | growth [18] | growth [19] | growth [20]
C[C@H]1C=C(C[C@@H](O)CC#CC#CCCCCC[C@@H](O)[C@H]2CCC(=O)O2)C(=O)O1 | 99.9% | 98.6% | 114% | 94.5% | 118% | 99.9% | 78.7% | 111% | 190% | 115% | 109% | 86.3% | 105% | 96.4% | 103% | 110% | 106% | 93.1% | 91.8% | 137%
COC(OC)C1(c2ccccc2)NC(=O)NC1=O (stereo not given) | 112% | 113% | 108% | 103% | 115% | 104% | 79.8% | 95.9% | 108% | 119% | 120% | 112% | 112% | 112% | 116% | 119% | 121% | 114% | 104% | 108%
COc1ccc(/C=C/C(=O)c2ccc(Oc3ncnc4ccccc34)cc2)cc1OC | 81.9% | 80.2% | 76.1% | 87.7% | 88.4% | 84.6% | 53.5% | 59.2% | 82.4% | 85.4% | 61.9% | 9.19% (active) | 77.5% | 81.6% | 88.1% | 74.8% | 85.7% | 73.5% | 93.8% | 64.3%
CC(Cc1cccc(C(F)(F)F)c1)NCCOC(=O)c1ccccc1 (stereo not given) | 101% | 98.3% | 100% | 102% | 114% | 114% | 100% | 105% | 97.9% | 106% | 112% | 94.4% | 104% | 102% | 117% | 99.5% | 98.4% | 116% | 105% | 106%
COc1ccc2c(c1)O/C(=C/c1ccc(OCC(=O)Nc3ccc(S(N)(=O)=O)cc3)cc1)C2=O | 100% | 86.9% | 97.8% | 104% | 101% | 91.4% | 80.7% | 88.5% | 96.7% | 114% | 101% | 85.7% | 111% | 94.7% | 97.2% | 94.8% | 106% | 97.7% | 102% | 102%
Nc1nccc2c1ccn2-c1ccc(NC(=O)Nc2cccc(C(F)(F)F)c2)cc1 | 90% | 81.9% | 98.2% | 94.2% | 90.8% | 57.4% | 87.2% | 91.3% | 110% | 92.1% | 96.7% | 81.5% | 99.3% | 72.9% | 97.8% | 96.3% | 78.2% | 86.1% | 113% | 91.5%
CCc1ccc(C2=C/C(=C/c3ccc(Cl)cc3)C(=O)N2CCc2ccc(S(N)(=O)=O)cc2)cc1 | 34.4% | 29.2% | 54.3% | 34.1% | 2.69% (active) | 15.1% | 5.98% (active) | 13.7% | 40% | -35.4% (active) | 43.8% | 11% | 41.5% | 43.8% | 7.12% (active) | 45.6% | 25.9% | 56.1% | 39.4% | 30.6%
CC(=O)CC/C=C(\C)[C@H](O)[C@H](C)C(=O)O[C@H]1C[C@H](C)C=C2C=C[C@@]3(C)O[C@@H](O)CC(=O)[C@]3(C)[C@H]21 | -35.8% (active) | -50.5% (active) | -17.6% (active) | -31.8% (active) | -16.6% (active) | -32.5% (active) | -43.4% (active) | -10.6% (active) | -49.7% (active) | -45.6% (active) | -22% (active) | -8.89% (active) | -82.5% (active) | -39.2% (active) | -88% (active) | -21.5% (active) | -22.7% (active) | -35.2% (active) | -33.7% (active) | -84.2% (active)
